This is part of a sample that, as a whole, favours compounds with a hit. Of some 83,000 tested, about 20% had one in any assay.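 How to read the values: 0–100, growth inhibition (40 = 60% inhibited); 0, no net growth; -100 to 0, cell death (-40 = 40% of starting cells died; -100 = all dead).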 Activity calls are given as the source filed them. Rule for the calls: active = growth percent below 10; inactive = the rest.
Legend:
Assay in all cases: NCI-60 one-dose screen, 48 h (100 = growth as untreated, 0 = no growth, -100 = all killed)
Conditions in all cases: 10 µM unless noted
[1] = tested on: SR leukemia
[2] = tested on: RPMI-8226 leukemia
[3] = tested on: OVCAR-8 ovarian
[4] = tested on: OVCAR-5 ovarian
[5] = tested on: OVCAR-4 ovarian
[6] = tested on: SK-OV-3 ovarian
[7] = tested on: IGROV1 ovarian
[8] = tested on: OVCAR-3 ovarian
[9] = tested on: HS 578T breast
[10] = tested on: NCI/ADR-RES ovarian
[11] = tested on: T-47D breast
[12] = tested on: BT-549 breast
[13] = tested on: MDA-MB-435 melanoma
[14] = tested on: SW-620 colon
[15] = tested on: MCF7 breast
[16] = tested on: HCT-116 colon
[17] = tested on: KM12 colon
[18] = tested on: HCC-2998 colon

SMILES	growth [1]	growth [2]	growth [3]	growth [4]	growth [5]	growth [6]	growth [7]	growth [8]	growth [9]	growth [10]	growth [11]	growth [12]	growth [13]	growth [14]	growth [15]	growth [16]	growth [17]	growth [18]
COc1ccc(-c2nc3cc(C(=O)NC4CCCCC4)ccc3n2C2CCCCC2)cc1	51.2% (inactive)	79.2% (inactive)	107% (inactive)	85.6% (inactive)	86.6% (inactive)	98.7% (inactive)	101% (inactive)	89.1% (inactive)	105% (inactive)	90.7% (inactive)	87.6% (inactive)	94.9% (inactive)	99.4% (inactive)	101% (inactive)	85.2% (inactive)	87.1% (inactive)	68.6% (inactive)	
CC1=C(C(=O)c2ccccc2)C(c2ccc3c(c2)OCO3)NC(=S)N1 (stereo unspecified)	6.28% (active)	44% (inactive)	46.7% (inactive)	72.5% (inactive)	82.3% (inactive)	51.6% (inactive)	46.1% (inactive)	12.9% (inactive)	23.4% (inactive)	43.3% (inactive)	67.9% (inactive)	50.6% (inactive)	-49.5% (active)	24.2% (inactive)	22% (inactive)		20% (inactive)	62.2% (inactive)
O=C1OCC2=C1C(c1cccc(F)c1)c1cc3c(cc1N2CCO)CCC3 (stereo unspecified)	12.3% (inactive)	23.3% (inactive)	13.5% (inactive)	36.2% (inactive)	48.8% (inactive)	32.8% (inactive)	23.5% (inactive)	-24.9% (active)	41.2% (inactive)	13.3% (inactive)	52.6% (inactive)	39.5% (inactive)	-36.9% (active)	26.3% (inactive)	19.7% (inactive)		13.4% (inactive)	7.85% (active)
O=C1/C(=C/c2ccc(Br)cc2)COc2ccc(O)cc21	12.1% (inactive)	-23.7% (active)	79.1% (inactive)	94.8% (inactive)	97.9% (inactive)	120% (inactive)	84.3% (inactive)	96.8% (inactive)	96.2% (inactive)	94.6% (inactive)	80.6% (inactive)	79.2% (inactive)	75.6% (inactive)	1.35% (active)	9.07% (active)		26.8% (inactive)	89.8% (inactive)
Brc1ccc(-c2nn(-c3ccccc3)cc2-c2nn[nH]n2)s1	87.4% (inactive)	89.5% (inactive)	96.3% (inactive)	108% (inactive)	92.7% (inactive)	98.2% (inactive)	102% (inactive)	96.5% (inactive)	89.9% (inactive)	103% (inactive)	89.6% (inactive)	93.2% (inactive)	103% (inactive)	97.1% (inactive)	86.7% (inactive)		99.7% (inactive)	97.6% (inactive)
CCCc1cc(CCC)n2nc(N)nc2n1	109% (inactive)	104% (inactive)	106% (inactive)	98.8% (inactive)	116% (inactive)	105% (inactive)	126% (inactive)	121% (inactive)	103% (inactive)	109% (inactive)	110% (inactive)	92.9% (inactive)	110% (inactive)	109% (inactive)	95.6% (inactive)		108% (inactive)	98.1% (inactive)
CN1CCN(Cc2ccc(NC(=O)c3cc(C#Cc4cnc(N)c5ncccc45)n(C)n3)cc2C(F)(F)F)CC1	2.23% (active)	69.2% (inactive)	69.4% (inactive)	140% (inactive)	114% (inactive)	111% (inactive)	113% (inactive)	119% (inactive)	25% (inactive)	96% (inactive)	101% (inactive)	117% (inactive)	102% (inactive)		39.7% (inactive)	96.1% (inactive)	87.8% (inactive)	128% (inactive)
C=CCNc1nc(O)c(/C=C2\C=Nc3ncccc32)s1	-9.51% (active)	42.7% (inactive)	10.7% (inactive)	5.27% (active)	34.7% (inactive)	-7% (active)	17% (inactive)	-7.02% (active)	-15% (active)	42.1% (inactive)	-8.68% (active)	-29.5% (active)	21.1% (inactive)	7.39% (active)	3.5% (active)		7.86% (active)	44.6% (inactive)
COc1cc(OCc2cccc(-c3ccc4c(c3)OCCO4)c2C)cc(OC)c1C=O	37.3% (inactive)	29.6% (inactive)	70.4% (inactive)	68.7% (inactive)	35.9% (inactive)	93.2% (inactive)	68.1% (inactive)	60.5% (inactive)	75.9% (inactive)	70.4% (inactive)	10.1% (inactive)	56.6% (inactive)	52.9% (inactive)		22.6% (inactive)	44.1% (inactive)	78.9% (inactive)	70.3% (inactive)
CCOC(=O)c1ccc2c(c1)[n+](=O)c(C(C)=O)c(C(F)(F)F)n2[O-]	-59.2% (active)	8.56% (active)	-42.6% (active)	-1.19% (active)	-5.96% (active)	24.8% (inactive)	-81.1% (active)	-84.7% (active)	-23.9% (active)	6.85% (active)	-26.1% (active)	-44.9% (active)	2.85% (active)	-0.801% (active)	-6.41% (active)		-85.5% (active)	-17.1% (active)
C#CCOc1cccc(Nc2ncnc3c(NC(=O)CCl)cccc23)c1	-39.4% (active)	-40.2% (active)	-0.718% (active)	67.6% (inactive)	-27% (active)	81.7% (inactive)	-58.9% (active)	-79% (active)	50.6% (inactive)	18.8% (inactive)	-31.4% (active)	23% (inactive)	26.4% (inactive)	1.15% (active)	10.9% (inactive)		28.6% (inactive)	91.8% (inactive)
O=C(Oc1ccccc1)c1cc(O)c(O)c(O)c1	32.9% (inactive)	65.7% (inactive)	71.4% (inactive)	107% (inactive)	63.7% (inactive)	77.3% (inactive)	76% (inactive)	18.1% (inactive)	39.9% (inactive)	61.1% (inactive)	59.7% (inactive)	65.1% (inactive)	53.3% (inactive)	62.7% (inactive)	79.3% (inactive)		74.7% (inactive)	68.5% (inactive)
CN1/C(=C/C=C/c2n(Cc3ccc4ccccc4c3)c(Cl)c(Cl)[n+]2Cc2ccc3ccccc3c2)Oc2ccccc21	95.3% (inactive)	-53.1% (active)	-86.1% (active)	-83.1% (active)	-70.7% (active)	-57.2% (active)	-80.4% (active)	-83.8% (active)	-44.4% (active)	33.4% (inactive)	-50.2% (active)	-84.8% (active)	-81.8% (active)	-79.9% (active)	-72.8% (active)		-80.9% (active)	-87.6% (active)
Cc1c(N2CCCCC2)[nH]c2ccccc12	119% (inactive)	62.6% (inactive)	105% (inactive)	124% (inactive)	142% (inactive)	118% (inactive)	136% (inactive)	125% (inactive)	96.2% (inactive)	107% (inactive)	110% (inactive)	121% (inactive)	103% (inactive)	100% (inactive)	111% (inactive)		113% (inactive)	113% (inactive)
C=CCn1c(SCC(=O)Nc2ccc(C(=O)/C=C/c3ccc(Cl)cc3)cc2)nnc1-c1ccccc1	82.5% (inactive)	-16% (active)	102% (inactive)	95.3% (inactive)	85.2% (inactive)	98.2% (inactive)	89.1% (inactive)	90.2% (inactive)	111% (inactive)	93.7% (inactive)	73% (inactive)	71.3% (inactive)	77.5% (inactive)	98.4% (inactive)	24.4% (inactive)		85.2% (inactive)	96.4% (inactive)
CC(=O)O[C@H]1CC[C@@]2(C)C(=CC[C@@H]3[C@@H]2CC[C@]2(C)C(Cl)=C(c4nc5ccc(Cl)cn5c4NC(C)(C)C)C[C@@H]32)C1	93% (inactive)	93.9% (inactive)	96.9% (inactive)	91.5% (inactive)	90.3% (inactive)	105% (inactive)	87.9% (inactive)	100% (inactive)	85.6% (inactive)	95.4% (inactive)	94.4% (inactive)	105% (inactive)	93.8% (inactive)		91.9% (inactive)	86.6% (inactive)	94.5% (inactive)	112% (inactive)
CCOC(=O)CCC(=O)P(=O)(O)O	4.41% (active)	42.1% (inactive)	97.1% (inactive)	116% (inactive)	115% (inactive)	80.5% (inactive)	110% (inactive)	115% (inactive)	114% (inactive)	102% (inactive)	98.6% (inactive)	101% (inactive)	125% (inactive)		110% (inactive)	86.2% (inactive)	112% (inactive)	99.8% (inactive)
CCCCCCCCOC(=O)c1c(C)[nH]c(/C=C2\N=C(c3ccc[nH]3)C=C2OC)c1C	14.1% (inactive)	-21% (active)	4.86% (active)	15.2% (inactive)	4.99% (active)	20.8% (inactive)	10.1% (inactive)	-38.6% (active)		15.9% (inactive)	4.23% (active)	10.4% (inactive)	-19.4% (active)	5.83% (active)	-58.1% (active)	-83.5% (active)	0.693% (active)	-26.4% (active)
